The panel holds about 83,000 compounds, 20% with a hit somewhere; the sample as a whole holds those more often.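 Method: cells in 96-well plates; compound added at one concentration; 48 h incubation; percent growth measured; values under 10 scored active.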 Values without a mark were called inactive. Calls of active or inactive are those of the source.
System: SNB-19 CNS
Experiment: NCI-60 one-dose screen, 48 h (100 = growth as untreated, 0 = no growth, -100 = all killed)
Details: 10 µM unless noted

Which growth does the source give for `CCN(CC)c1nc(SCC(=O)Nc2nc3ccc(C)cc3s2)nc(-c2ccccc2)c1C#N` here?
The growth was 89.5%.

How did the growth turn out when `Cn1cc(-c2csc(-c3cccc(F)c3)n2)c2cccnc21` was run?
The growth was -62.8% [100 µM] (active).

`CCN1CCN(c2cc(C)nc(NCc3cc(Nc4ccnc5cc(Cl)ccc45)ccc3F)n2)CC1` was tested. Which growth did it give?
Its growth is 68.3%.

`CSc1n(Cc2ccc3ccccc3c2)c(C)c[n+]1Cc1ccc2ccccc2c1` was tested. Which growth did it give?
Its growth is 3.42% (active).

`NC(=N\N=C/c1cccc([N+](=O)[O-])c1)/C(N)=N\N=C/c1cccc([N+](=O)[O-])c1` was tested. Which growth did it give?
Its growth is 105%.

For `COc1ccc(-c2csc(C3=C(O)CN(C(C)C)C3=N)n2)cc1OC`, which growth is on record?
The growth was 104%.

For `COc1ccc(-c2ccc3c(c2)sc2nc(-c4ccc(F)cc4)cn23)cc1`, which growth is on record?
The growth was 103%.

With `Cc1ccc(S(=O)(=O)NCC[C@@H]2C[C@H]2c2cc3ccccc3s2)cc1` as the compound, how does the growth read?
Its growth is 95.6%.

For `Cc1cccc(NC(=O)CSc2nc3ccccc3[nH]2)c1`, which growth is on record?
Its growth is 94.9%.

Which growth does the source give for `C[n+]1cc2cc(C(N)=O)[nH]c3c(=N)c(Cl)c(N)c1c23` here?
Its growth is 75.1%.

Which growth does the source give for `CCN(CC)CCCNc1ccc(Nc2ccc(OC)cc2)cc1` here?
Its growth is 102%.

With `O=C1C=C[C@]2(C[C@@H](c3cccc(C(F)(F)F)c3)O[C@@H](c3cccc(C(F)(F)F)c3)O2)O1` as the compound, how does the growth read?
The growth was 33.2%.

How did the growth turn out when `Cc1nc2c(c(N3CCCc4ccccc43)n1)CCC2` was run?
The growth was 40%.

Which growth does the source give for `Cc1cc(Cl)nc(NCc2cc(Nc3ccnc4cc(Cl)ccc34)ccc2F)n1` here?
Its growth is 80.6%.

`COc1ccc(NC(=O)CSc2nnc(-c3cc(-c4ccc(S(N)(=O)=O)cc4)nc4ccccc34)n2-c2ccccc2)cc1` was tested. Which growth did it give?
The growth was 82.5%.

How did the growth turn out when `COc1ccc(-c2nc3ccc4[nH]ncc4c3c3c2CCCC3)cc1B(O)O` was run?
Its growth is 82.7%.

With `CC/C=C\C[C@H](O)C/C=C1/C(=O)C=C[C@@H]1C/C=C\CCCCO` as the compound, how does the growth read?
Its growth is 55.8%.

Which growth does the source give for `O=C(/C=C/c1c(Cl)nc2sccn12)c1nccs1` here?
Its growth is 102%.

For `O=c1[nH]ccc2nc(N3CCC(O)CC3)nc(Nc3ccc(N4CCOCC4)cc3)c12`, which growth is on record?
The growth was 97.1%.

`COc1ccc2c(c1)CCCN2c1c2ccccc2nc2ccccc12` was tested. Which growth did it give?
The growth was 34.6%.

With `COc1ccc(N=C(c2ccccc2)C2C(=O)c3ccccc3C2=O)cc1` as the compound, how does the growth read?
The growth was 89.5%.

How did the growth turn out when `Cc1c(O)cc(-c2cnc(N/N=C\c3ccc(Cl)cc3)s2)c(O)c1C` was run?
The growth was 97%.

With `NS(=O)(=O)c1ccc(-n2nc(C(=O)N/N=C\c3ccc(F)cc3)cc2-c2ccc(Cl)cc2)cc1` as the compound, how does the growth read?
The growth was 85.5%.

How did the growth turn out when `CCN1CCN(c2nc(C)cc(NCc3cc(Nc4ccnc5cc(Cl)ccc45)ccc3F)n2)CC1` was run?
The growth was 34.7%.

How did the growth turn out when `COc1ccc2[nH]c(O)c(/C=c3/cc4c(c(-c5ccc(F)c(OC)c5)n3)=Nc3ccccc3-4)c2c1` was run?
Its growth is 47.6%.

`CCCCCS(=O)(=O)Nc1ccc(C(=O)O)cc1` was tested. Which growth did it give?
The growth was 106%.

For `CN(C)CC1C(=O)O[C@H]2[C@H]1CC/C(COC(=O)c1cc3ccccc3[nH]1)=C\CC[C@@]1(C)O[C@@H]21` (some centres not stated), which growth is on record?
The growth was 49.5%.

With `N#CC1=C(c2ccc(Br)cc2)NC(SCC(=O)c2ccc(Br)cc2)NC1=O` (configuration not stated) as the compound, how does the growth read?
The growth was 110%.

Which growth does the source give for `O=c1c2c3c(sc2n2c(-c4cn(-c5ccccc5)nc4-c4ccc(Cl)cc4)nnc2n1Cc1ccccc1)CCCC3` here?
The growth was 97.9%.

Which growth does the source give for `COc1cc(/C=C/C(=O)c2cccc(-n3cc(-c4ccccc4)[nH]c3=O)c2)ccc1O` here?
The growth was 90.5%.

`CCCCCCCCCOc1c(OC)cc(C2CC(=O)Nc3c2c(C)nn3-c2nc3ccccc3[nH]2)cc1OC` (configuration not stated) was tested. Which growth did it give?
The growth was -4% (active).

With `Cc1ccc2c(c1)Sc1c(ccc3ccccc13)N2` as the compound, how does the growth read?
The growth was 94.5%.

Which growth does the source give for `CC(C)(C)C(CCc1ccc(Cl)cc1)N1CCN(C2CCCCC2)CC1` (configuration not stated) here?
The growth was 70.6%.

For `COc1ccc(C2=NN(C(=O)c3cc(OC)c(OC)c(OC)c3)C(c3ccc(Cl)cc3)C2)cc1OC` (configuration not stated), which growth is on record?
The growth was 29.1%.

For `Cc1cc(NCc2cc(Nc3ccnc4cc(Cl)ccc34)ccc2F)nc(N2CCSCC2)n1`, which growth is on record?
The growth was 42.9%.

`N#Cc1c(-c2cccc(Cl)c2)cc(-c2cccc(F)c2)[nH]c1=O` was tested. Which growth did it give?
The growth was 91.1%.

For `O=C(CSc1nnc(-c2ccc(NC(=O)c3cccnc3)cc2)o1)N[C@@H](Cc1ccc(O)cc1)C(=O)O`, which growth is on record?
The growth was 96.7%.
